Results published in ChEMBL document CHEMBL4808148, “HDAC6 screening dataset using tau-based substrate in an enzymatic assay yields selective inhibitors and activators” (2021).
The campaign covered roughly 5,600 compounds. About 390 (7%) showed an effect of 50% or more. The full list was thinned out, with strong results kept by preference.

Molecular target: T1, Protein deacetylase HDAC6 (Homo sapiens) (UniProt Q9UBN7)
T1 sequence (whole entry): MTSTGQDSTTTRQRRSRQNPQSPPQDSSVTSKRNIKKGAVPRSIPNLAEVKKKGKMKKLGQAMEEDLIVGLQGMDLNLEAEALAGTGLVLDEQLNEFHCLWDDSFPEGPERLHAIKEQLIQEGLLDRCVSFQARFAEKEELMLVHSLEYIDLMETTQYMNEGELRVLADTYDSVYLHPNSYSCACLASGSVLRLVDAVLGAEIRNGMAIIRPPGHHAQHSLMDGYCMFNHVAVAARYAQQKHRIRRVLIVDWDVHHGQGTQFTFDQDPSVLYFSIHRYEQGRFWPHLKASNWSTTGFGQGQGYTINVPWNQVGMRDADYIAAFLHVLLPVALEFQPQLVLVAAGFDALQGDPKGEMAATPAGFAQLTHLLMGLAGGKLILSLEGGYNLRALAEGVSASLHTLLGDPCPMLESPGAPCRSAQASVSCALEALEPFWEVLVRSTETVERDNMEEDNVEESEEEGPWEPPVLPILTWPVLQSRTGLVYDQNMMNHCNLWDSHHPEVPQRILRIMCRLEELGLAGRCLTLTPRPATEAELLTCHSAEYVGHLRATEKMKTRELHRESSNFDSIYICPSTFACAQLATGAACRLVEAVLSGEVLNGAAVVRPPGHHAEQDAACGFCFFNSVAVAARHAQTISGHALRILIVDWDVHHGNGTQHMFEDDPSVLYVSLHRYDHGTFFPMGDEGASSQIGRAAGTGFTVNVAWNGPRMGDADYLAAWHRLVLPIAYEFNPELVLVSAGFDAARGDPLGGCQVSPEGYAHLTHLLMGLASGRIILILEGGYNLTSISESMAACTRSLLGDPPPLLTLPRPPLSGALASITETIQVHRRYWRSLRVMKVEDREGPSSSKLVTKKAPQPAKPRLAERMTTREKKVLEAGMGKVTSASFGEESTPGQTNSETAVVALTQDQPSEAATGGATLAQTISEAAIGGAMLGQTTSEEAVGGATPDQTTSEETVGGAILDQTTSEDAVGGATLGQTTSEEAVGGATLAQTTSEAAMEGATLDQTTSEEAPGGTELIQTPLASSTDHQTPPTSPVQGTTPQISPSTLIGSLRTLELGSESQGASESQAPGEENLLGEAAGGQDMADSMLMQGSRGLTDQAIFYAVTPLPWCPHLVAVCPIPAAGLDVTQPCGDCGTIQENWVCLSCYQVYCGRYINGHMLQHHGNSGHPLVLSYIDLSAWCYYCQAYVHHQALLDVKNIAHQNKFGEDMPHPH
Conditions: at 10 µM

SMILES | inhibition
O=C1c2cc(Cl)ccc2OC2CCON12 (configuration not stated) | 8.29%
O=C(O)[C@@H](O)[C@@H](O)[C@H](O)[C@@H](O)C(=O)O | 1.05%
CCOC(=O)C12CC1/C(=N\O)c1ccccc1O2 (configuration not stated) | 38.5%
CC1=C(O)C(=O)[C@@H]2O[C@@H]2C1=O | -8.14%
O[AsH]O[AsH]O (configuration not stated) | -5.16%
NC1=NC(=O)N([C@H]2C[C@H](O)[C@@H](CO)O2)CN1 | 19.8%
CN(C)/N=N/c1ccc(C(=O)O)cc1 | 26.9%
COc1ncc(-c2ccc3c(Nc4cc(Oc5cc(F)cc(F)c5)cc(C(=O)O)c4)c(S(=O)(=O)NC4CC4)cnc3c2)c(OC)n1 | 12.8%
COc1cc(OC)c(/C=C2/C(=O)Nc3ccccc32)c(OC)c1 | -6%
O=c1cc(-c2ccc(O)c(O)c2)oc2cc(O)cc(O)c12 | 100%
O=C(NOCCO)c1ccc2cncn2c1Nc1ccc(I)cc1F | 1.39%
Cc1ccc([N+](=O)[O-])cc1O | 25.1%
CNC(=O)COC(=O)NCCC1CCN(c2cccc(C)n2)CC1 | 23.1%
c1ccc2c(c1)Nc1ccccc1S2 | 74.6%
CCC(CC)n1ccc2c(C(=O)NCc3c(C)cc(C)[nH]c3=O)cc(C#N)cc21 | 15.2%
N#CC[C@@H](C1CCCC1)n1cc(-c2ncnc3[nH]ccc23)cn1 | -2.44%
CC1(C)CCC(C)(C)c2cc(C#Cc3ccc(C(=O)O)cc3)ccc21 | -3.59%
CC(C)c1nnc(-c2ccc(-c3ccccc3)nc2)n1-c1cccc2nonc12 | 4.02%
Oc1ccc2ccccc2c1 | 57.1%
CN1C(=O)N(c2ccc(C#N)c(C(F)(F)F)c2)C(=O)[C@@]1(CO)c1ccccc1 | 16.8%
O=C1C2CC=CCC2C(=O)N1SC(Cl)(Cl)Cl (configuration not stated) | 59.5%

SMILES | inhibition
Cc1oc(=O)oc1COC(=O)C1=C([C@H]2CCCO2)S[C@@H]2[C@@H]([C@@H](C)O)C(=O)N12 | 31.1%
O=C(Nc1ccc(Cl)cc1)Nc1ccc(Cl)c(Cl)c1 | 52.2%
C=C1C(=O)O[C@@H]2[C@H]3C(C)=CC[C@@]34O[C@@]4(C)CC[C@@H]12 | 51%
COc1cc(OC)cc(-c2ccc3c(-c4ccc(F)cc4)n[nH]c3n2)c1 | 81.7%
CN[C@H]1C[C@@H](N)[C@H](O)[C@@H](O[C@@H]2O[C@H](CO)[C@H](O)[C@@H]3OC4(O[C@H]23)O[C@H]([C@@H](N)CO)[C@H](O)[C@H](O)[C@H]4O)[C@@H]1O (some centres not stated) | 6.11%
CCN(CC)CCNC(=O)c1ccccc1I | 13.2%
O=C1NC(O)CCN1[C@@H]1O[C@H](CO)[C@@H](O)[C@H]1O (some centres not stated) | 15.9%
CCNC1=Nc2ccc(Cl)cc2C(C)(c2ccccc2)O1 (configuration not stated) | 3.39%
O=C(c1ccc(OCCCc2c[nH]cn2)cc1)C1CC1 | 70.7%
CNC(C)CC1CCCCC1 (configuration not stated) | -3.99%
CN(C)CC/C=C1\c2ccccc2Sc2ccc(Cl)cc21 | 91.2%
CCC(C)c1ccc(NC(=O)Cn2cnc3c2c(=O)n(C)c(=O)n3C)cc1 (configuration not stated) | 18.1%
c1ccc(C2(c3ccccc3)CC2=C2NCCN2)cc1 | 17%
CC1(C)CC[C@]2(NC(=O)C(C)(F)F)CC[C@]3(C)C(C(=O)C=C4[C@@]5(C)C=C(C#N)C(=O)C(C)(C)[C@@H]5CC[C@]43C)C2C1 (some centres not stated) | 19.7%
NC(=O)OCCCc1ccccc1 | 15.1%
O=C(NO)c1cnc(N2CCN(S(=O)(=O)c3ccc4ccccc4c3)CC2)nc1 | 102%
CC(C)(C)c1ccc(-c2nc3ccccc3[nH]2)cc1 | 105%
C[C@]12CC[C@H]3[C@@H](CCC4=CC(=O)CC[C@@]43C)[C@@H]1CC[C@@H]2C(=O)CO | 32.2%
CCCCN1[C@@H]2CC[C@H]1C[C@@H](OC(c1ccc(F)cc1)c1ccc(F)cc1)C2 | 7.33%
CN1[C@@H]2CC[C@H]1C[C@@H](OC(=O)N1Cc3ccccc3NC1=O)C2 | -7.98%
CC(C)(C(=O)O)c1ccc(C(=O)CCCN2CCC(OC(c3ccccc3)c3ccccc3)CC2)cc1 | 3.08%
